From PubChem BioAssay (NCATS)
Results filed as inconclusive are left out. Calls of active or inactive are those of the source. The call rests on the fitted dose curve; in most records, active means well fitted inhibition curve with a large enough effect; inconclusive means small, poorly fitted or top-dose-only effect; inactive means no such curve, though single readings can be large or run the other way.

test: Primary qHTS for small molecule stabilizers of the endoplasmic reticulum resident proteome: Secreted ER Calcium Modulated Protein (SERCaMP) assay (AID 1508630); conditions: SH-SY5Y GLuc-SERCaMP (Gaussia luciferase released on ER calcium loss) secretion, thapsigargin, luminescence; series mostly up to 38.4 µM
Summary of the method: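 GLuc-SERCaMP-expressing SH-SY5Y cells, pretreated 16 h with compound, are challenged with thapsigargin to empty ER calcium stores; after 4 h, coelenterazine is added directly to the medium and luminescence is imaged.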

Potency, inactive:
CC(=O)Nc1ccccc1C(=O)C(=O)O, CCCCN(CC)CCOc1cccc2ccccc12, C[C@@H](C1[C@@H](O)CC2C3C=CC4C[C@@H](O)CC[C@]4(C)[C@H]3CC[C@@]21C)[C@@H]1CCCCN1 (some centres not stated), CC1(C)CCC[C@@]2(C)C1CC[C@@](C)(O)[C@@H]2CC[C@@](C)(O)C1CO1 (some centres not stated), Cn1c(=O)c(-c2ccccc2)c(O)c2ccccc21, CC1=C(C(=O)O)N2C(=O)[C@@H](NC(=O)[C@H](N)C3=CCC=CC3)[C@@H]2SC1, O=C(O)c1ccccc1-c1oc2cc(O)ccc2c(=O)c1Oc1ccccc1, O=CN1CCc2c([nH]c3ccccc23)C1c1cccc2cccnc12 (configuration not stated), COc1cc(C2=N/C(=C\c3ccccc3)C(=O)O2)cc(OC)c1OC, COc1cc2c(cc1OC)C(c1ccccc1)=NCC2, C=C1C[C@]23C[C@@]1(O)CC[C@H]2[C@@]12C=C[C@H](O)C(C)(C(=O)O1)[C@H]2[C@@H]3CC(=O)O, C/C(N[C@@H]1CSCC1O)=C1/C(=O)CC2[C@@H]1C2(C)C (some centres not stated), Cc1cc(O)c(C)c2c1CC[C@H]1[C@H](C)C(=O)O[C@H]21, O=C(O)C[C@@H]1NC(=O)[C@H](Cc2ccccc2)NC1=O, C[n+]1ccc(/C=C/c2ccc3ccccc3c2)cc1, C[C@]12CCC(=O)C=C1CCC1C3CC[C@](O)(C(=O)CO)[C@@]3(C)CC3OC312 (some centres not stated), Cc1nc2[nH]c(=O)[nH]c(=O)c2[nH]1, Cc1cc2c3c(cccc3n1)C(=O)c1ccccc1-2, CC(C)=CCC1=C(O)[C@](O)(CC=C(C)C)C(=O)C(C(=O)CC(C)C)=C1O, COc1cc2oc(=O)c3c4c(cc5ccc(c1CCN(C)C)c2c53)OCO4, CC1=CC2C(C)(C)CC(=O)C[C@]2(C)CC1COc1ccc2c(c1)CC(=O)C=C2 (some centres not stated), C[C@@H]1CCC2C(C)(C)C3CC21CC[C@@]3(C)O (some centres not stated)
